Bioassay records as filed in PubChem BioAssay.
SENP8 block-1 – SENP8 protease inhibition. AID 2540. purified SENP8, Z-RLRGG-aminoluciferin cleavage, luminescence. inhibition, % at 10 µM. 330,000 tested, 1.2% active; in the data active = inhibition above about 50%
Target sequence (Q96LD8 whole entry, looked up): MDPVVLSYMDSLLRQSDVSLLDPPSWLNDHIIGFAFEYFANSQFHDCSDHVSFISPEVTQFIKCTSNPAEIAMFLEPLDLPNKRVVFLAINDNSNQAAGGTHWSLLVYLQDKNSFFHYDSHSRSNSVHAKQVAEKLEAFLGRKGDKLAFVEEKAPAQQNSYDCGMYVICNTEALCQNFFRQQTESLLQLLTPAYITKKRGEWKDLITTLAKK
SENP8 block-2 – SENP8 (human) protease inhibition. Q96LD8. recombinant SENP8, Nedd8 substrate fluorescence. inhibition, % at 20 µM. 360,000 tested, 0.64% active; in the data active = inhibition mostly above about 40%, no sharp cut-off; inactive = mostly below about 27%
SENP7 inh – inhibitors of human SENP7 protease; 330,000 tested, 1.5% active; inhibition, % at 5 µM; recombinant SENP7, Z-RLRGG-aminoluciferin luminescence, 40 min; AID 434973; Q9BQF6;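 active = inhibition above about 50% at the single test dose, limit read from the data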;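 also: plate controls were DMSO with enzyme for no effect and no enzyme buffer wells for full effect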
Target sequence (Q9BQF6 706-1050 limits assumed): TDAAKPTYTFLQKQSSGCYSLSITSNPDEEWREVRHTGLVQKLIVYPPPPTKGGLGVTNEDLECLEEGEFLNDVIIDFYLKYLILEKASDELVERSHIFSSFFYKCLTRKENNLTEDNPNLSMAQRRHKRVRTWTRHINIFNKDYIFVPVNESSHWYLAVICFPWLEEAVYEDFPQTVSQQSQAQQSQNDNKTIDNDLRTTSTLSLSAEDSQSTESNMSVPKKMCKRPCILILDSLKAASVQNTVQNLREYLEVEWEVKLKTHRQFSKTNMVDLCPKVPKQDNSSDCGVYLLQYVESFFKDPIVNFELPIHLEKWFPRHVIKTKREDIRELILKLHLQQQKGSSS
PPC-1+TRAIL kill – compounds killing PPC-1 cancer cells with TRAIL present (potentiator screen, no TRAIL-free arm); cell killing (% activity), % at 4 µM or 5 µM; PPC-1 cells + TRAIL, ATPLite viability luminescence; 220,000 tested, 0.41% active;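 active = cell killing above 50% in the first pass at 4 µM, then a duplicate retest at 5 µM averaging 50% or more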;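 also: plate controls were cells with TRAIL plus DMSO for no effect and medium-only wells lacking cells for full effect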
TRAIL sens C8 – sensitizes caspase-8 expressing cells to TRAIL; 360,000 tested, 1% active; AID 624354; inhibition (viability loss, TRAIL sensitization), % at 10 µM; NB7+C8 cells + TRAIL, ATPlite viability luminescence;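 active = compounds causing at least 50% loss of cell viability in the single-dose screen, relative to plate controls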
SENP6 block – inhibitors of human SENP6 protease; Recombinant SENP6 catalytic domain, aminoluciferin luminescence; inhibition, % at 10 µM; 330,000 tested, 1.8% active;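 active = inhibition above about 50% at the single tested dose, limit read from the data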;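 also: plate controls were DMSO wells with enzyme for no effect and DMSO wells lacking enzyme for full effect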
Active calls of the source: *; · = no result given. Most compounds without a hit are left out; they make up all but 3% or so of the library.

SMILES | SENP8 block-1 | SENP8 block-2 | SENP7 inh | PPC-1+TRAIL kill | TRAIL sens C8 | SENP6 block
COc1cc(SC)ccc1C(=O)Nc1nc2ccccc2[nH]1 | 96* | -278 | 101* | · | 96* | 97*
COC(=O)[C@@]12C[C@@H](CC(=O)NCC34CC5CC(CC(C5)C3)C4)C(=O)N(Cc3ccco3)C1=CCC(C)(C)C2 | · | 15 | · | · | 3 | ·
Cc1ccc2c(c1)COc1c3ccc(C(=O)NC(C)C)cc3nn1-2 | 35 | -204 | 34 | 33 | 47 | 36
CCCNC1=C(N(C(C)=O)c2cccc(F)c2)C(=O)c2ccccc2C1=O | · | 28 | · | 70* | 76* | ·
COc1ccc(NS(=O)(=O)c2cc(C(=O)N(C)CCc3ccccn3)ccc2Cl)cc1 | · | 8 | · | · | -6 | ·
CC1(C)Cc2nc3sc(C(=O)NCCCO)c(N)c3cc2CS1 | -1 | -268 | 7 | 22 | 0 | 7
CN(CCc1ccccc1)C(=O)c1ccc(NC(=O)Cc2ccc(NC(=O)C3CCCN(C(=O)C4CC4)C3)cc2)cc1 (stereo unspecified) | · | 0 | · | · | 11 | ·
CC(C)CC1NC(=O)c2cc3ccccc3cc2-n2c1nc1cc(Cl)ccc1c2=O (stereo unspecified) | · | -6 | · | · | 27 | ·
NC1=NC[C@H](CC2CCCCC2)N1CCc1cc(C(F)(F)F)cc(C(F)(F)F)c1 | -1 | 11 | 2 | 12 | 60* | -10
O=C(Nc1nc2ccccc2[nH]1)C12CC3CC(CC(C3)C1)C2 | -22 | 29 | 3 | 7 | 70* | -15
Cc1ccccc1C(=O)Nc1sc2c(c1C(=O)O)CCC2 | 57* | -56 | -8 | 4 | 0 | 70*
O=C(CC(Nc1ccccc1Cl)C(=O)OCC(=O)c1cccs1)c1ccccc1 (stereo unspecified) | -7 | 24 | -9 | 22 | 14 | -4
CC(OC(=O)Cn1cnc2c1c(=O)n(C)c(=O)n2C)C(=O)NC1CCCCC1C (stereo unspecified) | 1 | 1 | 4 | · | -2 | -6
CCOC(=O)CN(C(=O)COC(=O)C1=NNC(=O)CC1)c1ccc(F)cc1 | 2 | -4 | 10 | · | 3 | 12
COc1ccc(CC(N)c2csc(NC(=O)c3cc(C(C)(C)C)nn3Cc3ccccc3)n2)cc1 (stereo unspecified) | · | -53 | · | · | 50* | ·
Nc1nnnn1/N=C/C=C/c1ccccc1 | -10 | 19 | -2 | -4 | -4 | -9
O=C1C=C(NCCc2cc(Br)c(O)c(Br)c2)C(=O)c2ncccc21 | · | 116* | · | · | 57* | ·
O=C(Nc1ccncc1)c1ccc(-c2ccccc2)cc1 | -5 | 12 | 23 | 4 | 51* | -4
O=C(c1cc(-c2cccc(Cl)c2)on1)N1CCCC1 | -8 | 6 | 2 | · | 18 | -12
O=C(CCN1C(=O)[C@@H]2Cc3ccccc3CN2C1=O)Nc1cccc(F)c1 | 0 | -1 | 0 | · | -22 | 3
Cc1cc(C)c(S(=O)(=O)/N=C2\C=C(NS(=O)(=O)c3ccccc3)C(=O)c3ccccc32)c(C)c1 | 20 | 73* | 6 | · | -2 | 33
O=C(c1ccc(CNS(=O)(=O)c2ccc(Br)cc2)cc1)N1CCCCCC1 | -9 | 4 | 16 | · | -4 | -2
NC(=O)C1CCN(c2nc3c(S(=O)(=O)c4ccccc4)nnn3c3ccccc23)CC1 | 4 | -21 | 6 | · | 0 | -9
C#CCN(C[C@@H]1[C@@H](OC(=O)Nc2cccs2)[C@@H](OC(=O)Nc2cccs2)Cn2c(=O)ccc(=O)n21)S(=O)(=O)c1ccc(C)cc1 | · | 6 | · | · | 86* | ·
Cc1onc(-c2ccccc2Cl)c1C(=O)O/N=C(\N)c1ccccc1 | 4 | 0 | -4 | · | 92* | 3
SMILES | SENP8 block-1 | SENP8 block-2 | SENP7 inh | PPC-1+TRAIL kill | TRAIL sens C8 | SENP6 block
COc1ccc(-n2c(-c3ccc(Br)cc3)c[n+]3c2CCc2ccccc2-3)cc1 | -8 | 14 | 1 | 34 | 40 | -16
Cc1ccccc1Nc1nc(-c2sc(NC(=O)c3cccc(Cl)c3)nc2C)cs1 | 60* | · | 16 | 8 | · | 77*
Cc1csc(NC(=O)C2COc3ccccc3O2)n1 (stereo unspecified) | -1 | 14 | 1 | 2 | 13 | 33
Cc1ccc(CONC(=O)c2ccc(Cl)cc2)cc1 | -2 | 8 | 9 | · | 4 | -13
COC(CNC(=O)c1ccc2c3c(onc13)-c1ccccc1C2=O)OC | 23 | 102* | 25 | 4 | 46 | 45
COc1ccc(CCNC(=O)CCCn2c(=S)[nH]c3cc4c(cc3c2=O)OCO4)cc1OC | · | 16 | · | · | 3 | ·
c1ccc(-c2nnc(-c3ccco3)o2)cc1 | 16 | -78 | 44 | 18 | 2 | 47
Cc1nc2nc(C)n(CCN3CCOCC3)c(=O)c2c(-c2cccc([N+](=O)[O-])c2)c1C(=O)CCCCCCCCCCN1CCC(c2ccccc2)(c2ccccc2)CC1 | · | 21 | · | · | 92* | ·
O=C(O)CCCNc1cc(N2CCN(C(=O)c3ccco3)CC2)c2noc3c2c1C(=O)c1ccccc1-3 | 24 | 77* | 15 | · | 2 | 38
Cc1cc(Br)ccc1OCCCCNCCO | -6 | 6 | 10 | -4 | 53* | -4
CC1Cc2ccccc2N1C(=O)CN1C(=O)NC2(CCCCC2)C1=O (stereo unspecified) | -13 | 2 | -1 | · | 1 | -36
CC(=O)OCCCNc1cc(Sc2ccc(C)cc2)c2nonc2c1[N+](=O)[O-] | -4 | 12 | -4 | 14 | 21 | -2
Fc1c(F)c(F)c(/C=N/NC(=S)Nc2cccnc2)c(F)c1F | -15 | 10 | -8 | 38 | 18 | -12
COc1cccc2c1C(=O)c1c(O)c3c(c(O)c1C2=O)C[C@](O)(C(C)=O)C[C@H]3O[C@@H]1C[C@@H](N)[C@@H](O)[C@@H](C)O1 | 11 | 41* | 10 | · | 62* | 13
O=[N+]([O-])c1ccc(N/N=C2\CC3CC=CC23)cc1 (stereo unspecified) | 0 | 21 | 2 | -26 | 6 | 18
Cc1cc(C(=O)Cn2nc(C(=O)O)c3ccccc3c2=O)c(C)n1-c1ccccc1 | 3 | 14 | -7 | 48 | 76* | 9
Cc1ccc(Nc2nc3ccccc3s2)cc1 | 72* | 9 | 87* | 36 | 34 | 82*
O=C(CCN1C(=O)NC2(CCCC2)C1=O)Nc1ccc(Sc2ccc(Br)cc2)cc1 | · | 10 | · | · | 9 | ·
O=C(O/N=C1\CCCc2ccccc21)C1CC1 | 0 | 21 | 2 | 0 | -5 | 8
O=C(CCl)N(Cc1cc(=O)[nH]c2ccccc12)c1ccccc1 | -4 | -14 | -1 | · | 47 | 4
COc1ccc(-c2cc(CNc3nc(NC(C)C)nc4cc(-c5ccccc5)sc34)on2)cc1 | · | -257 | · | · | 80* | ·
O=c1[nH]c(CCl)nc2cc(-c3ccc(F)cc3)sc12 | 79* | -2 | 47 | · | 81* | 89*
COc1cccc2cc(-c3n[nH]c(=S)n3C)oc12 | 5 | -432 | -5 | 1 | -16 | -16
CCN(CC)S(=O)(=O)c1cccc(NC(=O)Nc2cccc(C(F)(F)F)c2)c1 | 5 | 10 | -1 | 6 | 65* | -3
